Measured values published in ChEMBL document CHEMBL1157539, “Thousands of chemical starting points for antimalarial lead identification” (Nature, 2010).

The compounds below were run on HepG2 (assay: GSK_TCMDC: Percent inhibition of human HepG2 cell line. Test compounds present at 10uM.).
Type: functional

Q: How did the Inhibition turn out when `CC1(C)CNCc2cc(NC(=O)/C=C/c3ccc(Cl)cc3)ccc21.Cl` was run?
A: Its Inhibition is 23%.

Q: Which Inhibition does the source give for `Cc1cccc2nc(-c3cccc(-c4ccc(CNCCc5ccncc5)cc4)c3)[nH]c12.O=C(O)C(F)(F)F` here?
A: The Inhibition was 40%.

Q: With `CN1CCC[C@H]1COc1ccc(CN2CC[C@H](NC(=O)c3ccc(Cl)c(Cl)c3)C2)cc1Br.O=C(O)C(F)(F)F` as the compound, how does the Inhibition read?
A: The Inhibition was 81%.

Q: With `Cc1nnsc1C(=O)Nc1cccc(-c2ccc(-c3nc4ccccc4[nH]3)cc2)c1` as the compound, how does the Inhibition read?
A: Its Inhibition is 48%.

Q: With `Cc1cc2cc(-c3ccc(CN)cc3)ccc2nc1N` as the compound, how does the Inhibition read?
A: The Inhibition was 18%.

Q: For `O=C(Cc1ccc(NC(=O)c2ccc(O)c(-c3ccc(Cl)c(Cl)c3)c2)cc1)NCCN1CCCCC1`, which Inhibition is on record?
A: The Inhibition was 12%.

Q: Which Inhibition does the source give for `O=C(NCCCN1CCOCC1)c1ccc(-c2cccc(NC(=O)c3ccc(Cl)c(Cl)c3)c2)cc1` here?
A: The Inhibition was 3%.

Q: With `C#CCCOc1ccc2ccccc2c1CNCCCCCCNCc1c(OCCC#C)ccc2ccccc12` as the compound, how does the Inhibition read?
A: Its Inhibition is 100%.

Q: Which Inhibition does the source give for `O=C(C=Cc1ccc(Cl)c(Cl)c1)NCCCCCN1CCC(CCCNS(=O)(=O)c2ccc(F)cc2)CC1` here?
A: The Inhibition was 52%.

Q: `CCCc1ccc(NC(=O)c2ccc(CN3CCCN(CC4CCCCC4)CC3)cc2)cc1.O=C(O)C(F)(F)F` was tested. Which Inhibition did it give?
A: Its Inhibition is 49%.

Q: With `COC(=O)C(c1ccc(NC(=O)[C@H](CC(C)C)NC(=O)OC(C)(C)C)cc1)c1ccc(NC(=O)[C@H](CC(C)C)NC(=O)OC(C)(C)C)cc1` as the compound, how does the Inhibition read?
A: The Inhibition was 0%.

Q: `O=C(O)C(F)(F)F.c1ccc(CNCc2cccc(-c3ccc(-c4nc5ccccc5[nH]4)s3)c2)cc1` was tested. Which Inhibition did it give?
A: Its Inhibition is 8%.

Q: How did the Inhibition turn out when `CCc1cn2c3c(cc(C(=O)N[C@@H](Cc4ccccc4)[C@H](O)CNC(C)(C)c4cccc(OC)c4)cc13)N(C)S(=O)(=O)C2.O=CO` was run?
A: The Inhibition was 27%.

Q: For `COc1cccc2c1CCN(CCN1CCC(CNC(=O)c3ccc(-c4ccc(C#N)cc4)cc3)CC1)C2`, which Inhibition is on record?
A: Its Inhibition is 57%.

Q: With `CCc1cn2c3c(cc(C(=O)N[C@@H](Cc4ccccc4)[C@H](O)CNCCOC)cc13)N(C)S(=O)(=O)CC2.O=CO` as the compound, how does the Inhibition read?
A: Its Inhibition is 7%.

Q: How did the Inhibition turn out when `C[C@@H](CNc1ccnc(Nc2ccc3[nH]c(=O)[nH]c3c2)n1)c1ccccc1` was run?
A: The Inhibition was 42%.

Q: For `C[C@@H]1CN(C(c2cccc(O)c2)c2cccc(C(=O)N(C)c3cccc(F)c3)c2)[C@@H](C)CN1C(c1cccc(O)c1)c1cccc(C(=O)N(C)c2cccc(F)c2)c1.Cl` (stereo partly specified), which Inhibition is on record?
A: Its Inhibition is 0%.

Q: With `Cc1cccc2nc(-c3cccc(-c4cccc(C(=O)NCc5nccn5C)c4)c3)[nH]c12` as the compound, how does the Inhibition read?
A: Its Inhibition is 22%.

Q: For `Cc1ccc2cc(C3NC(=O)c4ccccc4N3)c(Cl)nc2c1` (stereo unspecified), which Inhibition is on record?
A: The Inhibition was 0%.

Q: With `Cc1cccc2nc(-c3ccc(-c4cccc(CNCCNC(=O)c5ccnn5C)c4)s3)[nH]c12.O=C(O)C(F)(F)F` as the compound, how does the Inhibition read?
A: The Inhibition was 17%.

Q: How did the Inhibition turn out when `CC(C)(Oc1c(C2CCN(CCCCNC(=O)c3ccc(-c4ccc(Cl)cc4)cc3)CC2)ccc2c1CCCC2)C(N)=O` was run?
A: Its Inhibition is 100%.

Q: `CN1CCC(NCc2ccc(-c3cccc(S(=O)(=O)NCC4CCCO4)c3)cc2)CC1.O=C(O)C(F)(F)F` (stereo unspecified) was tested. Which Inhibition did it give?
A: Its Inhibition is 8%.

Q: `COc1ccccc1COc1c(C)nc(N)nc1N.Cl` was tested. Which Inhibition did it give?
A: Its Inhibition is 32%.

Q: With `CSC1=NC(=Nc2c(C)cccc2C)C2(CCCCC2)N1c1ccccc1Cl` as the compound, how does the Inhibition read?
A: The Inhibition was 22%.

Q: `COc1cccc2cc(C(=O)N[C@@H](CC(C)C)C(=O)NC3CC[C@@H](C)N(C(=O)Nc4ccncc4)CC3=O)oc12` (stereo partly specified) was tested. Which Inhibition did it give?
A: The Inhibition was 7%.

Q: For `Cc1cc2nc(-c3cccc(C(=O)NC4CCN(Cc5ccccc5)CC4)c3)[nH]c2cc1C`, which Inhibition is on record?
A: The Inhibition was 32%.

Q: With `Cl.NOCCCCOc1ccc(Cl)cc1` as the compound, how does the Inhibition read?
A: The Inhibition was 2%.

Q: For `Cl.N#Cc1cccc(-c2ccc(C(=O)Nc3ccc4c(c3)CCN(C3CCC3)CC4)cn2)c1`, which Inhibition is on record?
A: The Inhibition was 26%.

Q: `OC(CNCc1ccco1)Cn1c2ccc(Br)cc2c2cc(Br)ccc21` (stereo unspecified) was tested. Which Inhibition did it give?
A: Its Inhibition is 10%.

Q: Which Inhibition does the source give for `CC(C)N(Cc1ccc(-c2ccc(C(F)(F)F)cc2)cc1)C(=O)Cn1c(CCc2cccc(F)c2F)cc(=O)c2ccc(CCCN3CCCCC3)cc21.O=C(O)C(O)C(O)C(=O)O` here?
A: Its Inhibition is 99%.

Q: How did the Inhibition turn out when `CC(N)(Cc1ccc(O)cc1)c1nnn[nH]1` (stereo unspecified) was run?
A: The Inhibition was 7%.

Q: Which Inhibition does the source give for `Cc1cc(=NN=Cc2cccc(F)c2)c2cc(F)ccc2[nH]1` here?
A: Its Inhibition is 7%.

Q: How did the Inhibition turn out when `Nc1cc2c(C3CCN(CC4CCN(C(=O)/C=C/c5ccc(Cl)c(Cl)c5)CC4)CC3)c[nH]c2cn1` was run?
A: Its Inhibition is 0%.

Q: How did the Inhibition turn out when `COc1ccc(CN(C)Cc2cc(C(C)C)c(C)cc2O)cc1F` was run?
A: Its Inhibition is 1%.

Q: How did the Inhibition turn out when `CCOc1cc(O)c(-c2nc(N)ncc2-c2ccc3c(c2)OCCO3)cc1CC` was run?
A: Its Inhibition is 0%.

Q: Which Inhibition does the source give for `C=C[C@H]1CN2CC[C@H]1C[C@@H]2[C@@H](O)c1ccnc2ccc(OC)cc12` [QUINIDINE] here?
A: The Inhibition was 0%.
